# According to ChEMBL document CHEMBL1961873, “Compounds: GSK PKIS; Assays: Nanosyn kinase panel” (2012):
# How the values were obtained:
# [1] = target: Sphingosine kinase 1 (Homo sapiens) (UniProt Q9NYA1); settings: at 1 µM;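 further: mean SPHK1 inhibition value reported from the GSK PKIS kinase panel screen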
# [2] = target: T1, Sphingosine kinase 2 (Homo sapiens) (UniProt Q9NRA0); settings: at 0.1 µM
# T1 sequence (whole entry): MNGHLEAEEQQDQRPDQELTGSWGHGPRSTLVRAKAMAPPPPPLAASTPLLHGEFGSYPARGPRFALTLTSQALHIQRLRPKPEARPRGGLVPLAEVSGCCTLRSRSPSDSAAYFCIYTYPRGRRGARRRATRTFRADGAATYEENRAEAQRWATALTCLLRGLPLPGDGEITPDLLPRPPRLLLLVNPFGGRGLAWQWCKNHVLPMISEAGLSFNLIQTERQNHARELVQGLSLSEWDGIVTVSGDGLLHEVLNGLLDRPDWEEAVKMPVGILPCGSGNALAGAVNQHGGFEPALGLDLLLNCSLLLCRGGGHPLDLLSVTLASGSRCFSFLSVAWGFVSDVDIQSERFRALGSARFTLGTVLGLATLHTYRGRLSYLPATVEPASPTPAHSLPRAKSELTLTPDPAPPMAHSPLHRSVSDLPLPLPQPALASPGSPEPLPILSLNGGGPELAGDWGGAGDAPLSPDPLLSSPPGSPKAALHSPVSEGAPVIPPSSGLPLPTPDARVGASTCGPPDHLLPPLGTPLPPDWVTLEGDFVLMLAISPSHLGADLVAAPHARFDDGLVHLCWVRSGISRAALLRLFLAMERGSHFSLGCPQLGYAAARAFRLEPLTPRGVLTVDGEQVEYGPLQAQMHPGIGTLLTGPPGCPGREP
# [3] = target: T1, Sphingosine kinase 2 (Homo sapiens); settings: at 1 µM
# [4] = target: Casein kinase II subunit alpha (Homo sapiens) (UniProt P68400); settings: at 0.1 µM
# [5] = target: Casein kinase II subunit alpha (Homo sapiens) (UniProt P68400); settings: at 1 µM
# [6] = target: T2, Inhibitor of nuclear factor kappa-B kinase subunit alpha (Homo sapiens) (UniProt O15111); settings: at 0.1 µM
# T2 sequence (whole entry): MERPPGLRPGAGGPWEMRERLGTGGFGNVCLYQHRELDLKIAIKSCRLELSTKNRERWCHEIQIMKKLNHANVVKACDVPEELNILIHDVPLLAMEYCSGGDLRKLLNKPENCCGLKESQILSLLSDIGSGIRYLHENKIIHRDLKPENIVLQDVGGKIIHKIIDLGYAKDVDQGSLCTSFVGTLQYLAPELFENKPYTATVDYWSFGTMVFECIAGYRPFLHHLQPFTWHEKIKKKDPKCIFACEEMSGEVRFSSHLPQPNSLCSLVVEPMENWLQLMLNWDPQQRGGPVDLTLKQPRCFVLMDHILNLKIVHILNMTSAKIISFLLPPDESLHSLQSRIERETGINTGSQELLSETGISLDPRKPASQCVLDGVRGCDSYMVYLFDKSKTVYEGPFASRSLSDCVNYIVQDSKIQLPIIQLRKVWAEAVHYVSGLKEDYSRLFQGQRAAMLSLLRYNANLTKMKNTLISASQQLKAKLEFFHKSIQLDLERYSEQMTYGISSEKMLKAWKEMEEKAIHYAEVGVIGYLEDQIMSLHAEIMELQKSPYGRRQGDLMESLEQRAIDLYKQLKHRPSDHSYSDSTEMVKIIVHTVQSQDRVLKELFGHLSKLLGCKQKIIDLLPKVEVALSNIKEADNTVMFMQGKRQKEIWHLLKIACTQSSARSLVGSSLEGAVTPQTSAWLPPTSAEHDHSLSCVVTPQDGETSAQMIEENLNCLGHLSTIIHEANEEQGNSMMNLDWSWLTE
# [7] = target: T2, Inhibitor of nuclear factor kappa-B kinase subunit alpha (Homo sapiens); settings: at 1 µM
# [8] = target: T3, Inhibitor of nuclear factor kappa-B kinase subunit beta (Homo sapiens) (UniProt O14920); settings: at 0.1 µM
# T3 sequence (whole entry): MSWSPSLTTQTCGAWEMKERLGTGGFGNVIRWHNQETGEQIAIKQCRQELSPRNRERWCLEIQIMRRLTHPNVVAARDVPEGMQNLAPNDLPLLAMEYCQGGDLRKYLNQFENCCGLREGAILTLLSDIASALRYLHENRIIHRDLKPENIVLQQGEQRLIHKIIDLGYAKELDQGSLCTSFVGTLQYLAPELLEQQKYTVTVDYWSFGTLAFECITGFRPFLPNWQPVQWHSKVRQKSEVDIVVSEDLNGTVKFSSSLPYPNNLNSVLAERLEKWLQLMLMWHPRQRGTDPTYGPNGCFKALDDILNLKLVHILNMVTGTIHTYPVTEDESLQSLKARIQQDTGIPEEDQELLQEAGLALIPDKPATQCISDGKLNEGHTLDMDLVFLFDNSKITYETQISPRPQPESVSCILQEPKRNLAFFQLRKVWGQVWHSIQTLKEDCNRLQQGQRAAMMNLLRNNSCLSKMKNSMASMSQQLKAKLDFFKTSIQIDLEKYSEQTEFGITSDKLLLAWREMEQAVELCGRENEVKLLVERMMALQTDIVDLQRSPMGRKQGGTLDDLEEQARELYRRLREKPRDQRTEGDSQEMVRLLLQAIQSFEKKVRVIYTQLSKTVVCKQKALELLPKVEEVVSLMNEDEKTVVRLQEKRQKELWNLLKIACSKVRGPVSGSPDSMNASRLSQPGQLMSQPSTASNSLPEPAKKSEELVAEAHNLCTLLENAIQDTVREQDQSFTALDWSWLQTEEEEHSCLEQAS
# [9] = target: T3, Inhibitor of nuclear factor kappa-B kinase subunit beta (Homo sapiens); settings: at 1 µM
# [10] = target: T4, Inhibitor of nuclear factor kappa-B kinase subunit epsilon (Homo sapiens) (UniProt Q14164); settings: at 0.1 µM;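 further: mean inhibition of IKKε reported, from the GSK PKIS dataset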
# T4 sequence (whole entry): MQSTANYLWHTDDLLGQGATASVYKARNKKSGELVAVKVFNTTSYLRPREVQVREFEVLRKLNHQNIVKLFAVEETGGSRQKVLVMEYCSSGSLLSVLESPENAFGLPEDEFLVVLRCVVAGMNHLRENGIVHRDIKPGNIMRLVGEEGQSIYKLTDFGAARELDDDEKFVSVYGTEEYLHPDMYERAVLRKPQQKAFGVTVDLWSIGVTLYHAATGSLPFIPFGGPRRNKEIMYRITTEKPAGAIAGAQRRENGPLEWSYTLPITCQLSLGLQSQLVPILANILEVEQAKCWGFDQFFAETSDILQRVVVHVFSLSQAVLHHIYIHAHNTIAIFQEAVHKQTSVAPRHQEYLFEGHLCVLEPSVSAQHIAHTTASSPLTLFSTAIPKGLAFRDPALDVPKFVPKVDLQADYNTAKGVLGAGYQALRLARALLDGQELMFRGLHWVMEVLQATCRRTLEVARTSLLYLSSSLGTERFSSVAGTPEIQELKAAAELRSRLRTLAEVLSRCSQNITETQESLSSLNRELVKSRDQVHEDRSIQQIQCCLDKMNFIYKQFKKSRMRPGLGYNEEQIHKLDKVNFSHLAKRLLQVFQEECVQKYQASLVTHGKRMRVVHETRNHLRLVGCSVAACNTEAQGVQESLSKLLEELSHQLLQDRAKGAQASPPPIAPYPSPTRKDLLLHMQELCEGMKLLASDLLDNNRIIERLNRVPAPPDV
# Casein kinase II subunit alpha (Homo sapiens), sequence (P68400 whole entry, looked up): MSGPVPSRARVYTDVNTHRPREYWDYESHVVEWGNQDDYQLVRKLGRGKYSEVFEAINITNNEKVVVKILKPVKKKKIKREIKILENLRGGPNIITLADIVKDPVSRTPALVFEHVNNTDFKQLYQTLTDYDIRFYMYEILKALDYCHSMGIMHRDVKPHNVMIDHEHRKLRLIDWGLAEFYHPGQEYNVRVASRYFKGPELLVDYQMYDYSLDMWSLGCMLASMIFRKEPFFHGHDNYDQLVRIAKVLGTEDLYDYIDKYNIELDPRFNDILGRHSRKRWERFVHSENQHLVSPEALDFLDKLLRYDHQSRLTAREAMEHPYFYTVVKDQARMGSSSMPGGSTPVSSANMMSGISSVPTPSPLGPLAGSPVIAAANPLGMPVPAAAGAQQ
# Sphingosine kinase 1 (Homo sapiens), sequence (Q9NYA1 whole entry): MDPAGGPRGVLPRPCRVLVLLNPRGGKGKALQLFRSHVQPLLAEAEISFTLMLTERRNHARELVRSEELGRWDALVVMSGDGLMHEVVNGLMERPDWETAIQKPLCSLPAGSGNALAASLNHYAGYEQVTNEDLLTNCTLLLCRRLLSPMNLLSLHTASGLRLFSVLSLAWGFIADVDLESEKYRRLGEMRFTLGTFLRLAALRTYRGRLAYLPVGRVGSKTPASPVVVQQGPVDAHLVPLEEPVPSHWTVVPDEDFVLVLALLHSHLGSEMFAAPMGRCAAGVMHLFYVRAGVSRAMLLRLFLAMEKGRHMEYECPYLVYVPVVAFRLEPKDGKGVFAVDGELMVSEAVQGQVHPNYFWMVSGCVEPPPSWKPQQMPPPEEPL
smiles,measurement,setting,value
CC1=C(C(=O)Nc2ccc3[nH]ncc3c2)C(c2ccc(F)cc2)N=C(c2ccc(C(F)(F)F)nc2)N1 (stereo not given),inhibition,[1],2.01%
same,inhibition,[2],0%
same,inhibition,[3],-2.07%
same,inhibition,[4],2.45%
same,inhibition,[5],2.14%
same,inhibition,[6],7.64%
same,inhibition,[7],-0.7%
same,inhibition,[8],2.1%
same,inhibition,[9],-0.37%
same,inhibition,[10],2.04%
COc1cc(N2CCN(C(C)C)CC2)ccc1Nc1nc(Nc2cccc(F)c2C(=O)O)c2cc[nH]c2n1,inhibition,[1],-1.68%
same,inhibition,[2],-0.64%
same,inhibition,[3],-0.33%
same,inhibition,[4],6.3%
same,inhibition,[5],22.4%
same,inhibition,[6],4.18%
same,inhibition,[7],3.93%
same,inhibition,[8],6.66%
same,inhibition,[9],8.91%
same,inhibition,[10],5.22%
COc1c(C(N)=O)cc(-c2ccc(Cl)cc2)cc1-c1ccc(S(N)(=O)=O)cc1,inhibition,[1],0.21%
same,inhibition,[2],-0.78%
same,inhibition,[3],0.28%
same,inhibition,[4],1.48%
same,inhibition,[5],3.63%
same,inhibition,[6],2.15%
same,inhibition,[7],1.32%
same,inhibition,[8],6.58%
same,inhibition,[9],4.61%
same,inhibition,[10],8.74%
CN1CCC(n2cnc(-c3ccc(F)cc3)c2-c2ccnc(NCCO)n2)CC1,inhibition,[1],-1.28%
same,inhibition,[2],0.37%
same,inhibition,[3],-1.92%
same,inhibition,[4],4.78%
same,inhibition,[5],13.2%
same,inhibition,[6],2.6%
same,inhibition,[7],6.82%
same,inhibition,[8],5.84%
same,inhibition,[9],6.36%
same,inhibition,[10],7.53%
CS(=O)(=O)CCNCc1ccoc1-c1ccc2ncnc(Nc3ccc(OCc4ccccc4)cc3)c2c1,inhibition,[1],5.32%
same,inhibition,[2],1.37%
same,inhibition,[3],1.07%
same,inhibition,[4],2.14%
same,inhibition,[5],1.94%
same,inhibition,[6],1.95%
same,inhibition,[7],8.23%
same,inhibition,[8],-1.24%
same,inhibition,[9],0.42%
same,inhibition,[10],-0.44%
NS(=O)(=O)c1cccc(N/C=C2\C(=O)Nc3ccccc32)c1,inhibition,[1],-0.2%
same,inhibition,[2],0.81%
same,inhibition,[3],0.83%
same,inhibition,[4],2.24%
same,inhibition,[5],3.93%
same,inhibition,[6],4.81%
same,inhibition,[7],3.57%
same,inhibition,[8],6.37%
same,inhibition,[9],4.39%
same,inhibition,[10],6.35%
Cc1ccc(-c2cc3c(NC(=O)C4CC4)ncnc3o2)cc1,inhibition,[1],-8.41%
same,inhibition,[2],-0.23%
same,inhibition,[3],-0.24%
same,inhibition,[4],2.02%
same,inhibition,[5],10.8%
same,inhibition,[6],4.84%
same,inhibition,[7],1.2%
same,inhibition,[8],2.98%
same,inhibition,[9],4.2%
same,inhibition,[10],4.06%
CS(=O)(=O)Nc1ccc(-c2ccc3c(NC(=O)C4CC4)n[nH]c3c2)cc1,inhibition,[1],-3.21%
same,inhibition,[2],1.2%
same,inhibition,[3],0%
same,inhibition,[4],2.09%
same,inhibition,[5],0.41%
same,inhibition,[6],6.65%
same,inhibition,[7],-3.42%
same,inhibition,[8],3.69%
same,inhibition,[9],1.2%
same,inhibition,[10],-0.23%
